# Measured values from article PMC5700166.
# Biological target: GST-Hu-p50 (Homo sapiens, UniProt P19838 7-356)
# Assay: protein-binding microarray (PBM); PBM: ~300 nM protein, 6 mM HEPES pH 7.8, 80 mM KCl, 0.5 mM EDTA, 0.5 mM EGTA, 6% glycerol, 35 ng/ul poly-dIdC, 1% milk, 1 h, room temperature; Ap Aiptasia and Nv Nematostella (sea anemones) / Co Capsaspora / Aq Amphimedon (sponge) / Dm Drosophila / Hu human; RHD is the Rel homology domain; high values mean tight binding
# Conditions: dsDNA, one strand shown
# Chain of GST-Hu-p50 (P19838 7-356): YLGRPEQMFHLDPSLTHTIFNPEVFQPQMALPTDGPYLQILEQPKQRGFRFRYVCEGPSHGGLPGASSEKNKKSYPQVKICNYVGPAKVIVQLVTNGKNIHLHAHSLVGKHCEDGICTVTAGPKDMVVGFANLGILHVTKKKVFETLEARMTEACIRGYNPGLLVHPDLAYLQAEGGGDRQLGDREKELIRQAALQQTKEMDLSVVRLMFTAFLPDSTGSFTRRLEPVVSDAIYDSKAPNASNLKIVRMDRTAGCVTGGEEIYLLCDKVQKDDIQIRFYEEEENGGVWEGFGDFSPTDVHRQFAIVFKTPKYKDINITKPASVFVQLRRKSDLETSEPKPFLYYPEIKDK
row,Sequence,binding signal
1,CCGATTAACATCAGGCGAACCCCTGATGTTAATCGGGTCTTGATTCGCTTGACGCTGCTG,1.53 z-score
2,CCGATTAACATCAGGGAAACTTATGATGTTAATCGGGTCTTGATTCGCTTGACGCTGCTG,4.53 z-score
3,CCGATTAACATCAGATAAACCCCTGATGTTAATCGGGTCTTGATTCGCTTGACGCTGCTG,4.53 z-score
4,CCGATTAACATCAGGACATACCCTGATGTTAATCGGGTCTTGATTCGCTTGACGCTGCTG,1.78 z-score
5,CCGATTAACATCAGGGGCTTCCATGATGTTAATCGGGTCTTGATTCGCTTGACGCTGCTG,4.38 z-score
6,CCGATTAACATCAGGACTGCCCCTGATGTTAATCGGGTCTTGATTCGCTTGACGCTGCTG,4.09 z-score
7,CCGATTAACATCAGGAAATACCCTGATGTTAATCGGGTCTTGATTCGCTTGACGCTGCTG,6.12 z-score
8,CCGATTAACATCAGGAAGATCCCTGATGTTAATCGGGTCTTGATTCGCTTGACGCTGCTG,1.57 z-score
9,CCGATTAACATCAGGGAGTGCCCTGATGTTAATCGGGTCTTGATTCGCTTGACGCTGCTG,1.98 z-score
10,CCGATTAACATCACGGAAACACCTGATGTTAATCGGGTCTTGATTCGCTTGACGCTGCTG,3 z-score
11,CCGATTAACATCAGGATATCCCCTGATGTTAATCGGGTCTTGATTCGCTTGACGCTGCTG,5.46 z-score
12,CCGATTAACATCAAAAAATCACCTGATGTTAATCGGGTCTTGATTCGCTTGACGCTGCTG,5.67 z-score
13,CCGATTAACATCAAGGGAATTCCTGATGTTAATCGGGTCTTGATTCGCTTGACGCTGCTG,5.3 z-score
14,CCGATTAACATCAAATCCCCCCCTGATGTTAATCGGGTCTTGATTCGCTTGACGCTGCTG,6.87 z-score
